From PubChem BioAssay (NCI) come the findings set out here.

The panel holds about 79,000 compounds, 15% with a hit somewhere; the sample as a whole holds those more often. Values without a mark were called inactive. Calls of active or inactive are those of the source. No stated cut-off is given here; in the data, active means growth inhibition above about 70%; inactive means the rest.

The assay in a line: NCI Yeast Anticancer Drug Screen. Data for the wt1 strain (AID 149).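 Further: 0% = growth of vehicle-treated wt1 cultures.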 The settings on record: S. cerevisiae wt1 strain (SPY 50644) growth inhibition, active compounds read high. As for the experimental part:
Growth inhibition of yeast strains with defined genetic alterations is measured as a screen for potential anti-cancer activity. Selected strains with alterations in DNA damage repair or cell cycle control were exposed to compounds and growth inhibition was measured relative to vehicle treated controls. The strain used in this assay is wt1

As to `CC(CC(C)(C)[N+](C)(C)C)[N+](C)(C)C` (stereo not given), the growth inhibition by setting is: (at 1.2 µM) 3%; (at 3.7 µM) -2%; (at 11.0 µM) -3%; (at 33.0 µM) -3%; (at 100.0 µM) 0%.
For the compound `CCCCCCCCCCC1CCC(=O)O1` (stereo not given), the growth inhibition by setting is: (at 1.2 µM) -2%; (at 3.7 µM) -2%; (at 11.0 µM) -2%; (at 33.0 µM) 3%; (at 100.0 µM) 98% (active).
With `CCCCCCCCNC(=O)C1=C(C)NC(C)=C(C(=O)NCCCCCCCC)C1`, the growth inhibition was 2% (at 1.2 µM); 3% (at 3.7 µM); 1% (at 11.0 µM); 0% (at 33.0 µM); 3% (at 100.0 µM).
In the case of `CCOC(=O)C(NC(=O)c1ccccc1)(N1CCN(c2cc3c(cc2F)c(=O)c(C(=O)O)cn3C2CC2)CC1)C(F)(F)F` (stereo not given), the growth inhibition was -2% (at 1.2 µM); -1% (at 3.7 µM); -1% (at 11.0 µM); 0% (at 33.0 µM); 2% (at 100.0 µM).
`COc1cc2ccc(/C=C\[N+](=O)[O-])cc2cc1OC`: the growth inhibition (at 1.2 µM) is -24%; the growth inhibition (at 3.7 µM) is -25%; the growth inhibition (at 11.0 µM) was -37%; the growth inhibition (at 33.0 µM) was 98% (active); the growth inhibition (at 100.0 µM) was 96% (active).
On to `N#CSc1ccc(S(N)(=O)=O)cc1`, for which the growth inhibition by setting is: (at 1.2 µM) -43%; (at 3.7 µM) -50%; (at 11.0 µM) -31%; (at 33.0 µM) -9%; (at 100.0 µM) 53%.
The corresponding values for `COc1cc(CC2CC(c3ccc4c(c3)OCO4)OC2=O)cc(OC)c1OC` (stereo not given) are -2%, -3%, -4%, -3% and 0%.
The corresponding values for `[N-]=[N+]=NC1=C(c2ccccn2)C(=O)c2cccc3cccc1c23` are 2%, 4%, 5%, 14% and 34%.
